According to publication PMC4336329 (PLoS ONE, 2015):
Hit rate of the full screen: of about 310,000 compounds, about 14,000 (4.5%) showed an effect of 50% or more. The effect is printed as a negative number. The entries come from a sample that favours strong results as a whole.

molecular target: human ether-à-go-go-related gene (hERG) potassium channel (human, UniProt Q12809); assay: primary screen, population patch clamp on CHO cells stably expressing hERG; higher = less effect of the substance
Sequence (Q12809 whole entry, looked up): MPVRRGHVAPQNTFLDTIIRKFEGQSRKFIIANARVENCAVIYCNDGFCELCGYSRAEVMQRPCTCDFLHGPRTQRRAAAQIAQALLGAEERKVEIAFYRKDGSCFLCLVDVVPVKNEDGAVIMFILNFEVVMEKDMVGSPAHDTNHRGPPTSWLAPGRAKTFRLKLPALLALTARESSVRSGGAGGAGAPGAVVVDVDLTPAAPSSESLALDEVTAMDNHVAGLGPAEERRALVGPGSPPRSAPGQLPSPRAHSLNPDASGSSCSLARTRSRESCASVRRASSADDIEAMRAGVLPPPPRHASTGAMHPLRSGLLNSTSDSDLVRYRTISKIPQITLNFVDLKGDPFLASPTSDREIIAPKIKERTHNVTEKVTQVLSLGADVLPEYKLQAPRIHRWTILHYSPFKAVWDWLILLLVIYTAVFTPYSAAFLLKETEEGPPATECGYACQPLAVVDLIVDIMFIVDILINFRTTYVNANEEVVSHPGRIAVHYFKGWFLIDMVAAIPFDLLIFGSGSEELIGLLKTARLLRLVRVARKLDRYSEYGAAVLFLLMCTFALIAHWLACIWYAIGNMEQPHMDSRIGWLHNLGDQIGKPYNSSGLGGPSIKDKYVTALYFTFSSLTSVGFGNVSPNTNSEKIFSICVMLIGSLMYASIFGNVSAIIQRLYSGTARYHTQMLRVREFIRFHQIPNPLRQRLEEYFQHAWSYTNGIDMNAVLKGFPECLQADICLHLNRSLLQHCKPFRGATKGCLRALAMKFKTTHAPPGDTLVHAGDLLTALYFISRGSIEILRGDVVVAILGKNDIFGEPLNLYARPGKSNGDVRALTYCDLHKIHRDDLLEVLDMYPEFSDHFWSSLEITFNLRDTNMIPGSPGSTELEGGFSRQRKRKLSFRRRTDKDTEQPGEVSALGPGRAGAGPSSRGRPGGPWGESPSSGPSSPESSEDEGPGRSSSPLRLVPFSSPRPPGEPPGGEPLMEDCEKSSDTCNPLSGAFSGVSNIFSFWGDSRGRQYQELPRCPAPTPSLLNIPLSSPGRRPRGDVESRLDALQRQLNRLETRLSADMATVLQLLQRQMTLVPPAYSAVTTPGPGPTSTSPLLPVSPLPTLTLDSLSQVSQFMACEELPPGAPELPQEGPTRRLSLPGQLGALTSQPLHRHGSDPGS
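Further: peak tail current of the secondary pulse compared with the same well before compound.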

SMILES | hERG current change (%, negative = inhibition) at 10uM [%]
CCC1(Cc2ccccc2)NC(=O)c2ccccc2O1 (stereo not drawn) | 2.36
CCOc1ccc2nc(NCCNC(=O)C3CC3)c(C)cc2c1 | -63.7
COc1ccc(CNC(=O)c2noc(C(C)C)c2[N+](=O)[O-])cc1 | 3.4
O=C(c1cccc(F)c1)N1CCc2ccccc2C1 | -7.14
CC(C)c1nc2sc3c(c2c(=O)[nH]1)CC(C)(C)OC3 | 17.7
O=[N+]([O-])c1ccc(S(=O)(=O)CC(CN2CCOCC2)N2CCOCC2)cc1 (stereo not drawn) | -1.68
CCOc1cc(CNCCc2ccc(S(N)(=O)=O)cc2)cc(Cl)c1OCc1ccccc1.Cl | -70.7
CS(=O)(=O)c1ccc(N2CCN(S(=O)(=O)c3cccs3)CC2)c([N+](=O)[O-])c1 | -67.1
CCOc1cccc(OCC)c2c(C)[n+](CC3CCCO3)c(C)c1-2.[O-][Cl+3]([O-])([O-])[O-] (stereo not drawn) | -36.9
CCCCn1c(SC(C)C(N)=O)nc2cc(C(=O)OC)ccc2c1=O (stereo not drawn) | -1.48
OCCC1CN(Cc2cccn2-c2ncccn2)CCN1C1CCCC1 (stereo not drawn) | -6.11
Cc1ccc(-c2csc3nc[nH]c(=O)c23)cc1 | 6.88
O=C(CC1S/C(=N/N=C/c2cccs2)NC1=O)Nc1ccc(Cl)cc1 (stereo not drawn) | -3.86
O=C(c1ccc(COc2ccccc2Cl)o1)N1N=C(C(F)F)CC1(O)C(F)F (stereo not drawn) | 17.1
COc1ccc(-n2c(CN3CCN(C)CC3)nc3ccc([N+](=O)[O-])cc3c2=O)c(OC)c1 | -38.4
O=c1[nH]c(C2CCN(S(=O)(=O)c3ccc(C(F)(F)F)cc3)CC2)nc2c1nnn2Cc1ccccc1 | 8.98
Cc1ccc(C(=O)CCNc2cccc(Br)c2)o1 | 4.71
O=C(NCC1CCCO1)c1onc(CSc2ccccc2)c1C(=O)O (stereo not drawn) | 10.1
Cn1c(O)c(N=Nc2ccc(S(=O)(=O)N3CCOCC3)cc2)c(=O)n(C)c1=O | 10.8
NS(=O)(=O)c1ccc(CCNC(=O)CSc2nc3ccccc3c(=O)n2CCN2CCOCC2)cc1 | 41.4
CCN(CC)CCN(Cc1cc2cc(C)cc(C)c2[nH]c1=O)C(=S)NCc1ccco1 | -52.5

SMILES | hERG current change (%, negative = inhibition) at 10uM [%]
Cc1nn(C)cc1C(C)NC(=O)c1cc(COc2cccc3cnccc23)on1 (stereo not drawn) | 13.9
CCOC(=O)c1c(CN2CCN(CC#N)CC2)n(C)c2cc(Br)c(OC)cc12 | 10.9
CCOC(=O)C1(CCOc2ccccc2)CCN(Cc2cccc(F)c2)CC1 | -65.4
COc1cc(/C=C2/SC(=S)N(CC(=O)O)C2=O)ccc1OCC(=O)Nc1ccc(C)c(C)c1 | -6.69
Cc1cc(C)c(CN2CCCC(CNC(=O)c3ccc(F)cc3)C2)c(-n2cccn2)c1 (stereo not drawn) | -75.6
COc1cc(CO)cc(-c2cc(CO)cc(OC)c2OC)c1OC | 10.3
O=C(Nc1cccnc1)c1cccc(S(=O)(=O)N2CCOCC2)c1 | 4.06
COc1cccc(CN2CCN(CC(=O)Nc3ccccc3Cl)CC2)c1 | -72
O=c1oc2ccccc2cc1-c1cn2ccccc2n1 | 11.9
Cc1ccc(-c2c(C(=O)N(C)Cc3ccccc3)oc(=O)c3ccccc23)cc1 | -52.5
Cc1cccc(CN2CCC(n3nccc3NC(=O)c3ccccc3C)CC2)n1 | -19.9
CCN(CC)S(=O)(=O)c1cccc(-c2nnc(SCC(=O)NC)n2N)c1 | 8.5
O=C(CCCOc1ccc(Cl)cc1Cl)Nc1ccccn1 | 24.2
CCOc1ccc(-c2nc(C#N)c(NCC(C)C)o2)cc1 | 7.61
COc1ccc(N2CCN(C(=O)CSc3nnc4c(C)cc5cc(C)ccc5n34)CC2)cc1 | -21.2
COc1ccc(NC(=O)CS(=O)CC(=O)Nc2ccc(OC)c(OC)c2)cc1 (stereo not drawn) | 10.9
COc1ccc(CC(=O)N/N=C/c2ccc(C)s2)cc1 | 11
O=C(COc1ccc(Cl)cc1)N1CCN(S(=O)(=O)c2ccccc2)CC1 | -54.6
O=C(NCc1ccon1)C1CCC(=O)N(CCc2ccc(Cl)cc2)C1 (stereo not drawn) | -37.2
Cc1ccc(N(Cc2ccccc2)C(=O)c2cc(S(=O)(=O)N3CCOCC3)ccc2F)cc1 | -10.2
CCN1CCN(c2ccc(NC(=O)c3cccnc3)cc2Cl)CC1 | -16.8

SMILES | hERG current change (%, negative = inhibition) at 10uM [%]
CC(C(=O)Nc1ccccc1F)N1CCN(C)CC1.O=C(O)C(=O)O (stereo not drawn) | 11.9
COCCNC(=S)N1CCN(c2cccc(C(F)(F)F)c2)CC1 | -12.2
Cn1c(-c2ccc(F)cc2)cnc1NCc1cc2c(cc1[N+](=O)[O-])OCO2.O=C(O)C(=O)O | -57.8
Cc1ccc2nsnc2c1S(=O)(=O)Nc1cccc2nsnc12 | -0.692
CCCCCCCCNC(=O)CCNC(=O)c1ccc(C(C)(C)C)cc1 | 8
NC(=O)c1ccc(NC(=O)CN2CCN(Cc3ccccc3)CC2)cc1 | -0.874
C/C(=N\NC(=S)NC(C)C)c1ccc(C(C)(C)C)cc1 | 11.1
c1cncc(CNc2ncnc3sc4c(c23)CCCC4)c1 | -78
CCCC1(c2ccccc2)NC(=O)N(CC(=O)Nc2cc(C)on2)C1=O (stereo not drawn) | 23.6
Cc1ccccc1C(=O)N1CCC(C(=O)N(C)CC(=O)Nc2cccc(F)c2)CC1 | 12.4
CCC12CCCN3CCc4c(n(c5ccccc45)C(O)(C(=O)OC)C1)C32 (stereo not drawn) | -28.9
CSC(=NC#N)N1CCN(c2ccccc2)CC1 | -2.95
COc1ccc(C(=O)N/C(=C/c2ccc(Cl)cc2)C(=O)NCc2ccncc2)cc1 | -65.4
CC1CCC(NC(=O)C2CCN(c3c4c(nc5ncnn35)CCC4)CC2)CC1 (stereo not drawn) | -19.3
COC(=O)c1cc(C)sc1NC(=O)CN1CCN(C(=O)c2ccco2)CC1 | -30
Cc1cc(C)n(-c2nc(SCCN(C)C)c3c4c(sc3n2)CCCC4)n1 | -53.7
CCC(C)CN1CCC(CO)(Cc2ccccc2Cl)CC1 (stereo not drawn) | -30
Cc1cc(C)cc(OCC(O)CN2CCC(CN3C(=O)c4cccc5cccc(c45)C3=O)CC2)c1.Cl (stereo not drawn) | -70
CN(C)c1ccc(C=C2C(=O)NC(=O)NC2=O)cc1[N+](=O)[O-] | 30.8
Cc1nn(CCO)c2nc(-c3cccs3)cc(C(F)(F)F)c12 | 2.32
CC(C)COC(=O)N1CC(O)CC1C(=O)O (stereo not drawn) | 25.3

SMILES | hERG current change (%, negative = inhibition) at 10uM [%]
Cc1cccc(N2CCN(C(=O)c3cc4c(=O)[nH]c5ccccc5c4n3C)CC2)c1C | 14.6
Cc1ccc(C(=O)NCC(c2ccco2)N2CCc3ccccc32)cc1 (stereo not drawn) | -13
CCN(c1ccccc1)S(=O)(=O)c1ccc(OCC(=O)N2CCCC2)cc1 | -10.4
COC(=O)c1c(NC(=O)CSc2nnnn2-c2ccccc2)sc2c1CCC(C(C)(C)C)C2 (stereo not drawn) | -1.38
Cc1cccc(-c2noc(CNC(=O)Nc3ccc(F)cc3)n2)c1 | 8.56
CC(C)Cn1c(N)c(C(=O)COC(=O)c2ccc(F)cc2)c(=O)n(C)c1=O | 17.1
O=C(C1=C[C@H](C2CC2)C[C@H](OCCCCO)O1)N1CCN(Cc2ccc3c(c2)OCO3)CC1 | -26.3
CN(C(=O)/C=C/c1ccc2c(c1)OCO2)c1ccccc1 | -4.59
COc1ccc(CCC(=O)OCC(=O)c2c(N)n(CC(C)C)c(=O)n(C)c2=O)cc1 | -33.4
CN1C2C=C(N(CCc3c[nH]c4ccccc34)C(=O)c3ccc(Cl)cc3)CC1CC2.Cl (stereo not drawn) | -67
O=C(CCCN1CCC(O)(c2ccc(Br)cc2)CC1)c1ccc(F)cc1 | -79.7
CCn1c(NCc2ccco2)nc2ccccc21 | 2.38
CC1(C)CC(=O)c2sc(NC(=O)c3ccccc3)nc2C1 | 2.82
COc1ccc(-n2c(=S)[nH]c3ccccc32)cc1 | 1.28
Nc1ccc(N=Nc2ccccc2)c2ccccc12 | 22.4
O=C(CCS(=O)(=O)Cc1ccccc1F)NCCCN1CCCCC1 | 8.31
Cc1ccc(NC(=S)N(C)C)cc1C | -4.6
O=C(c1cn(CC2CCCCC2)nn1)N1CCN(c2ccc(F)cc2)CC1 | -52.5
